# Source: PubChem BioAssay
# Values joined by “and” are separate entries in the source; they are usually repeats but may differ in a detail not shown here. Equal values may be shown once. Records with an inconclusive call do not appear. Active and inactive are the calls of the source. Unless noted, cut-off not given; nearly all actives show AC50 up to about 26 µM.
# Experiments:
# [1] = EMT-state selective cytotoxicity in co-culture – imaging, PC-3E GFP, TEM4-18 mCherry, primary screen (AID 1345086;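 active means compounds killing one labelled cell type while sparing the other, by normalised counts and ratio limits, not self-fluorescent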;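 on all read-outs here: cells exposed to compound for 72 h before imaging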;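 on red/green cell ratio (normalised): normalised mesenchymal count divided by normalised epithelial count so high means epithelial killing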); conditions: PC-3E GFP / TEM4-18 mCherry co-culture, imaging cell counts, at 1 µM; for red/green cell ratio (normalised): actives lie on both sides, counts scaled to control wells, 1 = unselective
# [2] = viability loss in pontine glioma line – cell-based, SU-DIPG-XVII, MIPE5.0, CellTiter-Glo, qHTS, dose response (AID 1347060); conditions: CellTiter-Glo ATP luminescence
# [3] = viability loss in pontine glioma line – cell-based, JHH-DIPG-1, MIPE4.0, CellTiter-Glo, qHTS, dose response (AID 1347062; cut-off not given, nearly all actives have AC50 up to about 27 µM); conditions: JHH-DIPG-1 viability, CellTiter-Glo ATP luminescence
# [4] = viability loss in pontine glioma line – cell-based, SU-DIPG-IV, MIPE4.0, CellTiter-Glo, qHTS, dose response (AID 1347063; cut-off not given, nearly all actives have AC50 up to about 30 µM;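 further: compound exposure lasted 48 hours before the viability readout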); conditions: CellTiter-Glo ATP luminescence
# [5] = viability loss in pontine glioma line – cell-based, SU-DIPG-XXV, MIPE5.0, CellTiter-Glo, qHTS, dose response (AID 1347065); conditions: CellTiter-Glo ATP luminescence;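 further: cells exposed to compound for 48 hours before ATP readout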
# [6] = growth inhibition of DIPG cells – cell-based, MIPE4.0 library, CellTiter-Glo luminescence, qHTS (AID 1347066; cut-off not given, nearly all actives have AC50 up to about 30 µM;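 further: cells exposed to compound for 48 hours before readout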); conditions: SU-DIPG-VI viability, CellTiter-Glo ATP luminescence
# [7] = JHH-DIPG-1 glioma cell viability, MIPE5.0 library, CellTiter-Glo luminescence, qHTS (AID 1347067); conditions: JHH-DIPG-1 glioma viability, CellTiter-Glo ATP luminescence;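 further: cells exposed to compound for 48 hours before readout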
# [8] = growth inhibition of DIPG cells – cell-based, MIPE5.0 library, qHTS (AID 1347068; cut-off not given, nearly all actives have IC50 up to about 30 µM); conditions: SU-DIPG-XXV viability
# [9] = viability loss with induced miR-34 in A549 – imaging, A549 dox-inducible miR-34, nuclei and caspase counts, primary screen (AID 1347080;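 active means compounds whose cell count with miR-34 switched on is under 0.7 times the count with it off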); conditions: A549 miR-34 inducible, Hoechst nuclei count, 48 h
# [10] = MELAS cybrid and Rieske KO viability enhancers – cell-based, MELAS cybrids, Rieske KO mouse fibroblasts, CellTiter-Glo, primary screen (AID 1508586;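 active means mean z-score across replicates of 1.96 or higher in either the MELAS or the Rieske mutant cell line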;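 further: z relative to plate mean and SD of compound and empty wells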); conditions: low glucose
# [11] = biological target: NAD(+) hydrolase SARM1 (Homo sapiens) (UniProt Q6SZW1); assay: blocking NAD cleavage by SARM1 SAM-TIR – cell lysate, NAD-Glo luminescence (AID 1508614;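 active means compound whose remaining NAD level is above about 45 nM, limit read from the data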); conditions: SAM-TIR HEK293T lysate NADase, at 1 µM, stronger effect = higher value
# [12] = compounds altering viability of human ES cells (AID 493140; call rule not given here;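 further: cells exposed to compounds for four days before counting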); conditions: human embryonic stem cell survival screen; stronger effect = higher value
# [13] = P. berghei load reduction in hepatocytes – cell-based, HepG2, luciferase luminescence, HepG2 viability, primary screen (AID 624349; in the data active means parasite load remaining mostly below about 12%, no sharp cut-off; inactive means mostly above about 10%;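 further: 100% = mean of DMSO negative control wells on the same plate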); conditions: P. berghei liver stage in HepG2, luciferase luminescence, concentration not given here; parasite load remaining: stronger effect = lower value; viability: measured here: HepG2 viability without parasites
# [14] = viability loss in pontine glioma line – cell-based, SU-DIPG-XIII, MIPE4.0, CellTiter-Glo, qHTS, dose response (AID 1347061; cut-off not given, nearly all actives have AC50 up to about 37 µM;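 further: cells exposed to compound for 48 hours before readout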); conditions: CellTiter-Glo ATP luminescence
# [15] = viability loss in pontine glioma line – cell-based, SU-DIPG-XIII, MIPE5.0, CellTiter-Glo, qHTS, dose response (AID 1347064; cut-off not given, nearly all actives have AC50 up to about 23 µM); conditions: CellTiter-Glo ATP luminescence
# [16] = compounds altering circadian rhythm period length – cell-based, LOPAC library, luminescence reporter (AID 2774; call rule not given here;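 further: values are relative to mean of DMSO wells on each plate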); conditions: circadian reporter cells, at 7 µM, actives lie on both sides
# [17] = test system: Hepatitis C virus NS3 helicase; assay: blockers of NS3h binding to ssDNA – biochemical, fluorescence polarization, LOPAC1280 library, primary screen (AID 687035; in the data active means inhibition above about 37%); conditions: Purified HCV NS3 helicase, Cy5-dT15 ssDNA binding fluorescence polarization; stronger effect = higher value; concentration not given here
# [18] = compounds altering Cy5-DNA-NS3h complex signal – biochemical, LOPAC1280, artefact control for HCV NS3 helicase inhibitor project (AID 687037; call rule not given here); conditions: Cy5-DNA-NS3h complex fluorescence interference counterscreen
# [19] = blockers of cellular phospholipid synthesis – cell-based, LOPAC library, screen 4, primary screen (AID 1347384; call rule not given here); conditions: animal cells, phospholipid biosynthesis inhibition screen; at 10 µM
# [20] = galactose survival enhancers in mitochondrial complex I cybrids – cell-based, galactose medium, ATP luminescence, primary screen (AID 1645843;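 active means z-score of at least 1.8 in each of two replicates, scored against plate mean and spread of sample wells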;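 further: positive z means more ATP and so rescue of galactose-driven cybrid death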); conditions: complex I mutant cybrid cells, 72 h, stronger effect = higher value
# [21] = measured here: epithelial PC-3E GFP cell survival
# [22] = measured here: mesenchymal TEM4-18 mCherry cell survival
# [23] = stronger effect = lower value, cell number ratio, induced over uninduced
# [24] = measured here: relative caspase fold change +Dox/-Dox
# [25] = measured here: total cells with miR-34 induction, stronger effect = lower value
# [26] = measured here: total cells without miR-34 induction
# Sequence of NAD(+) hydrolase SARM1 (Homo sapiens) (Q6SZW1 whole entry, looked up): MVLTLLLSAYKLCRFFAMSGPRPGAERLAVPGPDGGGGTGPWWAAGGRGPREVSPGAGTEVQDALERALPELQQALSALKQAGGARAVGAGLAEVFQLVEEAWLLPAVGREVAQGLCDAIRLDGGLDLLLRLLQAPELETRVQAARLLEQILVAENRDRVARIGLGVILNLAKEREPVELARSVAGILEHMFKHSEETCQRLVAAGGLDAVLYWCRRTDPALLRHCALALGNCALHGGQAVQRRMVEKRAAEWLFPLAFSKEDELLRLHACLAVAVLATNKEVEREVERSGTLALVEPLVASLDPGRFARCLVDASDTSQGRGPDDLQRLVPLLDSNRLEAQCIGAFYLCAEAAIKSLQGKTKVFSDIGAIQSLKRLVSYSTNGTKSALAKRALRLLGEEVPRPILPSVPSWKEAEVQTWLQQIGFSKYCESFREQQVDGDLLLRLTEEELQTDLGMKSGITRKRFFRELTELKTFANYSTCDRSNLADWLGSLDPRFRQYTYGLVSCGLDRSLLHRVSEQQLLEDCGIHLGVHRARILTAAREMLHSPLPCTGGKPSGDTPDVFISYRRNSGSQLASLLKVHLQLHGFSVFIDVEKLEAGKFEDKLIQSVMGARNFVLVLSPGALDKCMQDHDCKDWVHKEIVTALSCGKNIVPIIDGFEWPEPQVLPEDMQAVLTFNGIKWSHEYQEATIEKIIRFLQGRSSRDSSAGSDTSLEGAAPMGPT
smiles,measurement,setting,value
CN1C(C(=O)Nc2ccccn2)=C(O)c2sc(Cl)cc2S1(=O)=O,red/green cell ratio (normalised),[1],0.78 (inactive)
same,normalised cell number,[1]; [21],1.13
same,normalised cell number,[1]; [22],0.88
same,outcome,[2],inactive
same,outcome,[3],inactive
same,outcome,[4],inactive
same,outcome,[5],inactive
same,outcome,[6],inactive
same,outcome,[7],inactive
same,outcome,[8],inactive
same,fold change,[9]; [23],0.905 (inactive) and 0.871 (inactive)
same,fold change,[9]; [24],0.83 and 0.817
same,cell count,[9]; [25],9030 and 7600
same,cell count,[9]; [26],9980 and 8730
same,z-score,"[10]; MELAS cybrid survival, CellTiter-Glo 48 h, stronger effect = higher value",-0.192 (inactive)
same,z-score,"[10]; Rieske KO mouse fibroblast survival, CellTiter-Glo 72 h",0.681
same,remaining NAD,[11],10 nM (inactive)
Cc1cc2nc3c(=O)[nH]c(=O)nc-3n(CC(O)C(O)C(O)CO)c2cc1C (configuration not stated),survival,[12],1.58 (inactive)
same,parasite load remaining,[13],149% (inactive) and 66% (inactive) and 85.7% (inactive)
same,viability,[13],87.6% and 75.7% and 118%
same,red/green cell ratio (normalised),[1],0.96 (inactive)
same,normalised cell number,[1]; [21],1.14
same,normalised cell number,[1]; [22],1.1
same,outcome,[2],inactive
same,outcome,[14],inactive
same,outcome,[3],inactive
same,outcome,[15],inactive
same,outcome,[5],inactive
same,outcome,[6],inactive
same,outcome,[7],inactive
same,fold change,[9]; [23],0.948 (inactive)
same,fold change,[9]; [24],3.38
same,cell count,[9]; [25],12400
same,cell count,[9]; [26],13100
Nc1nc(N)c2nc(CNc3ccc(C(=O)NC(CCC(=O)O)C(=O)O)cc3)cnc2n1 (configuration not stated),period change,[16],-0.245 h (inactive)
same,parasite load remaining,[13],160% (inactive)
same,viability,[13],70.2%
same,inhibition,[17],-4% (inactive)
same,fluorescence ratio (interference),[18],0.9 (inactive)
same,red/green cell ratio (normalised),[1],0.95 (inactive)
same,normalised cell number,[1]; [21],1.01
same,normalised cell number,[1]; [22],0.96
same,AC50,[14],11.8 µM (active)
same,outcome,[6],inactive
same,outcome,[7],inactive
same,fold change,[9]; [23],1.22 (inactive)
same,fold change,[9]; [24],1.88
same,cell count,[9]; [25],2740
same,cell count,[9]; [26],2230
same,outcome,[19],inactive
same,z-score,[20],0.075 (inactive)
CC(NCCc1ccc(O)cc1)C(O)c1ccc(O)cc1 (configuration not stated),parasite load remaining,[13],92.5% (inactive) and 43.7% (inactive)
same,viability,[13],69.7% and 91.3%
same,red/green cell ratio (normalised),[1],1.16 (inactive)
same,normalised cell number,[1]; [21],0.9
same,normalised cell number,[1]; [22],1.05
same,outcome,[2],inactive
same,outcome,[14],inactive
same,outcome,[3],inactive
same,outcome,[4],inactive
same,outcome,[5],inactive
same,outcome,[6],inactive
same,outcome,[7],inactive
same,outcome,[8],inactive
same,fold change,[9]; [23],0.955 (inactive)
same,fold change,[9]; [24],3.65
same,cell count,[9]; [25],12000
same,cell count,[9]; [26],12600
N#C[C@@H]1C[C@@H]2C[C@@H]2N1C(=O)[C@@H](N)C12CC3CC(CC(O)(C3)C1)C2,red/green cell ratio (normalised),[1],0.9 (inactive)
same,normalised cell number,[1]; [21],1.31
same,normalised cell number,[1]; [22],1.19
same,outcome,[2],inactive
same,outcome,[3],inactive
same,outcome,[4],inactive
same,outcome,[15],inactive
same,outcome,[5],inactive
same,outcome,[8],inactive
same,fold change,[9]; [23],0.886 (inactive)
same,fold change,[9]; [24],0.64
same,cell count,[9]; [25],8720
same,cell count,[9]; [26],9840
same,remaining NAD,[11],10 nM (inactive)
